The panel holds about 83,000 compounds, 20% with a hit somewhere; the sample as a whole holds those more often.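 Note: values are percent growth. 100 is the growth of untreated cells, values between 100 and 0 indicate rising inhibition; between -100 and 0 indicates cell death.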 Activity calls are given as the source filed them. How the source made its calls: active means growth percent below 10; inactive means the rest.
Legend:
Experiment in all cases: NCI-60 one-dose screen, 48 h (100 = growth as untreated, 0 = no growth, -100 = all killed)
Conditions in all cases: 10 µM unless noted
HCT-15 colon = test system: HCT-15 colon
HT29 colon = test system: HT29 colon
SNB-75 CNS = test system: SNB-75 CNS
SNB-19 CNS = test system: SNB-19 CNS
U251 CNS = test system: U251 CNS
PC-3 prostate = test system: PC-3 prostate
SK-MEL-5 melanoma = test system: SK-MEL-5 melanoma
UACC-62 melanoma = test system: UACC-62 melanoma
LOX IMVI melanoma = test system: LOX IMVI melanoma
SK-MEL-28 melanoma = test system: SK-MEL-28 melanoma
SK-MEL-2 melanoma = test system: SK-MEL-2 melanoma
EKVX NSCLC = test system: EKVX NSCLC
SN12C renal = test system: SN12C renal
UO-31 renal = test system: UO-31 renal
TK-10 renal = test system: TK-10 renal
ACHN renal = test system: ACHN renal
CAKI-1 renal = test system: CAKI-1 renal
A498 renal = test system: A498 renal
CCRF-CEM leukemia = test system: CCRF-CEM leukemia
MOLT-4 leukemia = test system: MOLT-4 leukemia

Measured: growth

CCN(CC)S(=O)(=O)c1ccc(S(=O)(=O)N2CCC[C@@H](C(=O)N3CCN(c4nc(C(C)C)no4)CC3)C2)cc1
active: A498 renal 6.31%
inactive: HCT-15 colon 92.2% | HT29 colon 87.8% | SNB-75 CNS 56.4% | SNB-19 CNS 64.2% | U251 CNS 85.3% | PC-3 prostate 76.2% | SK-MEL-5 melanoma 17.2% | UACC-62 melanoma 59.7% | LOX IMVI melanoma 54% | SK-MEL-28 melanoma 91% | SK-MEL-2 melanoma 94.6% | EKVX NSCLC 55.1% | SN12C renal 84.9% | UO-31 renal 58.6% | TK-10 renal 74.5% | ACHN renal 68.5% | CAKI-1 renal 58.4% | CCRF-CEM leukemia 63.7% | MOLT-4 leukemia 61.1%

O=S(=O)(Nc1ccc(F)cc1F)c1ccc(-c2cnc(C3CC3)o2)cc1
active: SNB-75 CNS -13.1% | SK-MEL-5 melanoma 6.16% | A498 renal -3.02%
inactive: HCT-15 colon 23.7% | HT29 colon 14% | SNB-19 CNS 46.5% | U251 CNS 26.6% | PC-3 prostate 42.5% | UACC-62 melanoma 27.4% | LOX IMVI melanoma 41.5% | SK-MEL-28 melanoma 63.5% | SK-MEL-2 melanoma 36.7% | EKVX NSCLC 41.1% | SN12C renal 42.9% | UO-31 renal 40% | TK-10 renal 67.2% | ACHN renal 38.5% | CAKI-1 renal 25% | CCRF-CEM leukemia 19.3% | MOLT-4 leukemia 28.3%

O=C(Nn1c2c(sc1=NC1CC1)C(=O)c1ccccc1C2=O)c1cc2ccc1CCc1ccc(cc1)CC2
active: HCT-15 colon 2.79% | SNB-75 CNS -10.4% | SK-MEL-5 melanoma -77.6% | UACC-62 melanoma -12.4% | LOX IMVI melanoma 0.512% | MOLT-4 leukemia 8.53%
inactive: HT29 colon 108% | SNB-19 CNS 33.7% | U251 CNS 32.6% | PC-3 prostate 30.7% | SK-MEL-28 melanoma 40.2% | SK-MEL-2 melanoma 49.5% | EKVX NSCLC 67.5% | SN12C renal 30.9% | UO-31 renal 21.5% | TK-10 renal 115% | ACHN renal 25.6% | CAKI-1 renal 30.8% | A498 renal 89.4% | CCRF-CEM leukemia 22.6%

N#CC1=C(N)Oc2c(sc3c(Br)cccc23)C1c1ccc(Cl)cc1 (centres undefined)
inactive: SNB-19 CNS 37% | PC-3 prostate 17.3% | SK-MEL-5 melanoma 17.3% | UACC-62 melanoma 10.3% | LOX IMVI melanoma 23.3% | SK-MEL-28 melanoma 44.8% | EKVX NSCLC 34.3% | SN12C renal 30% | UO-31 renal 34.2% | TK-10 renal 37.8% | ACHN renal 43.6% | CAKI-1 renal 39.3% | A498 renal 16.3% | CCRF-CEM leukemia 13.7%
active: HCT-15 colon 8.47% | HT29 colon -14.2% | SNB-75 CNS 4.29% | U251 CNS 7.28% | SK-MEL-2 melanoma -2.16% | MOLT-4 leukemia 3.26%

CCOC(=O)NC(C)C
inactive: HCT-15 colon 109% | HT29 colon 107% | SNB-75 CNS 96.8% | SNB-19 CNS 99.3% | U251 CNS 106% | PC-3 prostate 82% | SK-MEL-5 melanoma 103% | UACC-62 melanoma 105% | LOX IMVI melanoma 102% | SK-MEL-28 melanoma 119% | SK-MEL-2 melanoma 114% | EKVX NSCLC 105% | SN12C renal 100% | UO-31 renal 81.5% | TK-10 renal 115% | ACHN renal 100% | CAKI-1 renal 98.2% | A498 renal 117% | CCRF-CEM leukemia 110% | MOLT-4 leukemia 82.9%

NC(Cc1ccc(O)c([N+](=O)[O-])c1)C(=O)O (centres undefined)
inactive: HCT-15 colon 98.5% | HT29 colon 99.1% | SNB-75 CNS 97.2% | SNB-19 CNS 105% | U251 CNS 97.2% | PC-3 prostate 90.5% | SK-MEL-5 melanoma 105% | UACC-62 melanoma 103% | LOX IMVI melanoma 94.3% | SK-MEL-28 melanoma 99.9% | SK-MEL-2 melanoma 109% | EKVX NSCLC 111% | SN12C renal 95.7% | UO-31 renal 88.2% | TK-10 renal 94.4% | ACHN renal 99.2% | CAKI-1 renal 93.9% | A498 renal 105% | CCRF-CEM leukemia 88.7% | MOLT-4 leukemia 96%

C=CCSc1nnc(NC(=O)CCl)s1
inactive: HCT-15 colon 89.7% | HT29 colon 110% | SNB-75 CNS 103% | SNB-19 CNS 89.8% | U251 CNS 92% | PC-3 prostate 103% | SK-MEL-5 melanoma 88% | UACC-62 melanoma 88.8% | SK-MEL-28 melanoma 99% | SK-MEL-2 melanoma 103% | EKVX NSCLC 100% | SN12C renal 95.2% | UO-31 renal 95.5% | TK-10 renal 108% | ACHN renal 94.5% | CAKI-1 renal 93.3% | A498 renal 90.3% | CCRF-CEM leukemia 77.2% | MOLT-4 leukemia 90.7%
active: LOX IMVI melanoma 7.79%

Fc1ccc(CNc2c3ccccc3nc3ccccc23)c(F)c1
inactive: HCT-15 colon 28.7% | HT29 colon 21.8% | SNB-75 CNS 81.1% | SNB-19 CNS 41.5% | U251 CNS 44.1% | PC-3 prostate 68.9% | SK-MEL-5 melanoma 69.4% | UACC-62 melanoma 59.1% | LOX IMVI melanoma 21.5% | SK-MEL-28 melanoma 90.4% | SK-MEL-2 melanoma 99.7% | EKVX NSCLC 45.5% | SN12C renal 37.2% | UO-31 renal 30.3% | TK-10 renal 61% | ACHN renal 23.4% | CAKI-1 renal 35.3% | CCRF-CEM leukemia 53.9% | MOLT-4 leukemia 23.8%
active: A498 renal -4.38%

COc1cc(OC)c(NC(=O)c2cc3ccccc3cc2O)cc1Cl
active: PC-3 prostate -0.247% | UACC-62 melanoma 3.04% | UO-31 renal -10.7% | CAKI-1 renal 6.59%
inactive: HCT-15 colon 48.5% | HT29 colon 101% | SNB-75 CNS 86.9% | SNB-19 CNS 51% | U251 CNS 17.7% | SK-MEL-5 melanoma 51.4% | LOX IMVI melanoma 24.2% | SK-MEL-28 melanoma 53.6% | SK-MEL-2 melanoma 15.4% | EKVX NSCLC 38.4% | SN12C renal 28.1% | TK-10 renal 32.8% | ACHN renal 22.7% | A498 renal 18.8% | CCRF-CEM leukemia 26.9% | MOLT-4 leukemia 26.9%

N#Cc1ccc(O)c(C2=NCC(c3cccc(Oc4ccccc4)c3)O2)c1 (centres undefined)
active: U251 CNS 3.98% | UACC-62 melanoma -1.59% | SK-MEL-2 melanoma 7.46% | UO-31 renal -6.42% | TK-10 renal 3.38% | CAKI-1 renal 6.87% | MOLT-4 leukemia -0.248%
inactive: HCT-15 colon 26.8% | HT29 colon 13.8% | SNB-75 CNS 51.7% | SNB-19 CNS 22.3% | PC-3 prostate 31.4% | SK-MEL-5 melanoma 32.7% | LOX IMVI melanoma 23% | SK-MEL-28 melanoma 37.5% | EKVX NSCLC 24% | SN12C renal 33.3% | ACHN renal 17.5% | A498 renal 50.9% | CCRF-CEM leukemia 14.4%

C/C(Cc1ccc(Cl)cc1)=C(\c1ccc(O)cc1)c1ccc(Cl)cc1
inactive: HCT-15 colon 85.3% | HT29 colon 90.9% | SNB-75 CNS 94.7% | SNB-19 CNS 104% | U251 CNS 102% | PC-3 prostate 71.8% | SK-MEL-5 melanoma 100% | UACC-62 melanoma 84.6% | LOX IMVI melanoma 89.9% | SK-MEL-28 melanoma 95.1% | SK-MEL-2 melanoma 90.9% | EKVX NSCLC 83.9% | SN12C renal 95.1% | UO-31 renal 85.1% | TK-10 renal 95.3% | ACHN renal 99.5% | CAKI-1 renal 84.7% | A498 renal 116% | CCRF-CEM leukemia 92.2% | MOLT-4 leukemia 81%

Cc1nc2sc(C(=O)Nc3cccc(Br)c3)c(N)c2cc1C(O)c1ccccc1 (centres undefined)
inactive: HCT-15 colon 21% | HT29 colon 18.1% | SNB-75 CNS 55.4% | SNB-19 CNS 33.8% | U251 CNS 11.1% | PC-3 prostate 30.2% | SK-MEL-5 melanoma 17.9% | UACC-62 melanoma 26.2% | LOX IMVI melanoma 48% | SK-MEL-28 melanoma 61.9% | SK-MEL-2 melanoma 47.2% | EKVX NSCLC 48.5% | SN12C renal 22.4% | UO-31 renal 48.4% | TK-10 renal 58% | ACHN renal 33.2% | CAKI-1 renal 46.4% | CCRF-CEM leukemia 15.7% | MOLT-4 leukemia 17.1%
active: A498 renal 5.68%

O=C(CN1C(=O)NC2NC(=O)NC21)N/N=C/c1ccccc1[N+](=O)[O-] (centres undefined)
inactive: HCT-15 colon 103% | HT29 colon 112% | SNB-75 CNS 83.3% | SNB-19 CNS 96.8% | U251 CNS 107% | PC-3 prostate 101% | SK-MEL-5 melanoma 99.3% | UACC-62 melanoma 90.1% | LOX IMVI melanoma 102% | SK-MEL-28 melanoma 107% | SK-MEL-2 melanoma 114% | EKVX NSCLC 103% | SN12C renal 105% | UO-31 renal 87.8% | TK-10 renal 116% | ACHN renal 103% | CAKI-1 renal 90.1% | A498 renal 104% | CCRF-CEM leukemia 107% | MOLT-4 leukemia 103%

CCc1ccc(CCCC(=O)O)cc1
inactive: HCT-15 colon 101% | HT29 colon 101% | SNB-75 CNS 87.9% | SNB-19 CNS 95.7% | U251 CNS 101% | PC-3 prostate 96.8% | SK-MEL-5 melanoma 102% | UACC-62 melanoma 96.8% | LOX IMVI melanoma 99.5% | SK-MEL-28 melanoma 108% | SK-MEL-2 melanoma 103% | EKVX NSCLC 96.3% | SN12C renal 93.7% | UO-31 renal 92.1% | TK-10 renal 99.9% | ACHN renal 101% | CAKI-1 renal 94% | A498 renal 95% | CCRF-CEM leukemia 104% | MOLT-4 leukemia 98.8%

CC(=O)n1nc(C(=O)OC(C)(C)c2ccccc2)c2ccccc21
inactive: HCT-15 colon 101% | HT29 colon 97.5% | SNB-75 CNS 80.8% | SNB-19 CNS 95.7% | U251 CNS 98.6% | PC-3 prostate 92.3% | SK-MEL-5 melanoma 96.9% | UACC-62 melanoma 93% | LOX IMVI melanoma 91.2% | SK-MEL-2 melanoma 105% | EKVX NSCLC 100% | SN12C renal 86.9% | UO-31 renal 93.2% | TK-10 renal 101% | ACHN renal 100% | CAKI-1 renal 84.5% | A498 renal 96.8% | CCRF-CEM leukemia 83.1% | MOLT-4 leukemia 96.9%

CCOC(=O)c1c(NC(=O)c2ccc(Cl)cc2)sc2c(CN(C)C)c(O)ccc12
inactive: HT29 colon 23% | SNB-75 CNS 79.2% | SNB-19 CNS 79.5% | U251 CNS 54.4% | PC-3 prostate 72.9% | SK-MEL-5 melanoma 87.4% | UACC-62 melanoma 103% | LOX IMVI melanoma 60.6% | SK-MEL-28 melanoma 73.8% | SK-MEL-2 melanoma 101% | EKVX NSCLC 93.8% | SN12C renal 83.6% | UO-31 renal 67.5% | TK-10 renal 108% | ACHN renal 50.7% | CAKI-1 renal 67.2% | A498 renal 76.3% | CCRF-CEM leukemia 62.6% | MOLT-4 leukemia 59.5%
active: HCT-15 colon -1.49%

Reference: PubChem BioAssay (NCI)
